# Hits are enriched below; roughly 4.8% of the tested compounds scored in any of these assays.
# DAX1 inh-1 = DAX1 (NR0B1) inhibitors, primary screen, cell-based, HEK293, Gal4-DAX1, luciferase luminescence; AID 504766, 2011; HEK293 Gal4-DAX1 luciferase reporter; inhibition, % at 6.75 µM; 340,000 compounds, 0.99% hits;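 active = inhibition above the mean over all tested compounds plus 3 SD, cut at about 4.2% in these data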;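 also: 0% = DAX1-transfected cells with DMSO and 100% = empty-vector control cells with DMSO; inhibition shows as a rise in luminescence from relieved DAX1 repression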
# Target sequence (P51843 207-470 limits assumed): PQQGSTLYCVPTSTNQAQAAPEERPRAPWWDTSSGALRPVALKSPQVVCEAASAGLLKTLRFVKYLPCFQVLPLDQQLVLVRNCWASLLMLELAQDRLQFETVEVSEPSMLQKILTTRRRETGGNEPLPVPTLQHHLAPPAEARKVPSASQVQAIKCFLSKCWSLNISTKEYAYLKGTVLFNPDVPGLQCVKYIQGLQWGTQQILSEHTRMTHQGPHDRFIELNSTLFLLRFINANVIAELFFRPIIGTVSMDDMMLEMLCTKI
# DAX1 inh-2 = DAX1 (NR0B1) inhibitors on StAR promoter, primary screen, cell-based, luminescence, SF-1 (NR5A1), full-length DAX-1 | HEK293T StAR-luciferase reporter, SF-1/DAX-1 repression relief | inhibition, % at 6.8 µM | 370,000 compounds, 1.1% hits | AID 652010, 2013;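 active = inhibition above the mean over all tested compounds plus 3 SD, cut at about 3.6% in these data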;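 also: 0% = DAX-1 cells with DMSO and 100% = cells lacking DAX-1 with DMSO; higher inhibition means more luminescence from relief of DAX-1 repression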
# hcDAF12 agonist = H. contortus DAF-12 nuclear receptor activators, primary screen, cell-based, luminescence, HEK293, lit1-tk-luc reporter | HEK293 hcDAF-12 lit1-tk-luc reporter; 0% DMSO, 100% Δ7-dafachronic acid | 370,000 compounds, 1.4% hits | activation, % at 6.8 µM;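 active = activation above the mean of all tested compounds plus 3 SD, cut at about 5.5% in these data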;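 also: 100% = response to 3 µM Δ7-dafachronic acid high control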
# ssDAF12 agonist = S. stercoralis DAF-12 nuclear receptor activators, primary screen, cell-based, luminescence, HEK293, GRIP1 co-expression, lit1-tk-luc. 370,000 compounds, 1% hits. Nuclear hormone receptor DAF-12 (Strongyloides stercoralis). activation, % at 6.8 µM. HEK293 ssDAF-12/GRIP1 lit1-tk-luc reporter; % of 3 µM dafachronic acid response;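 active = activation above the mean over all tested compounds plus 3 SD, cut at about 0.9% in these data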;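 also: 0% = DMSO-only wells and 100% = 3 µM delta7-dafachronic acid wells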
# SMARCA2 activ = SMARCA2 (BRM) function activators, primary screen, cell-based, luminescence, high throughput; MG213 cells, MMTV-luciferase reporter, dexamethasone, overnight; 370,000 compounds, 1% hits; activation, % at 9.1 µM; in the data active = activation above about 7.8%;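 also: 0% = vehicle wells and 100% = reference activator wells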
# hgDAF-12 ag = H. glycines DAF-12 receptor agonists, primary screen, cell-based, luminescence, HEK293, GAL4 fusion, UAS-luciferase; Nuclear hormone receptor DAF-12 (Heterodera glycines), GAL4 fusion; HEK293 GAL4-hgDAF12 UAS-luciferase reporter, agonist luminescence; normalized to butyrate control; activation, % at 6.8 µM; 370,000 compounds, 1.8% hits; AID 687014, 2013;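 active = activation above a cutoff set at the mean of all screened compounds plus 3 SD, cut at about 10% in these data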;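 also: 0% = DMSO wells and 100% = sodium butyrate wells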
# * = called active by the depositor; x = no result shown.
SMILES,DAX1 inh-1,DAX1 inh-2,hcDAF12 agonist,ssDAF12 agonist,SMARCA2 activ,hgDAF-12 ag
CCn1nccc1C(=O)Nc1ccc(Cl)cn1,0.1,0.4,0.6,-0.6,-0.9,1.8
CC(C)C[C@H]1CNC(=S)N1C[C@H]1CCCN1C[C@H](Cc1ccccc1)N1C[C@H](Cc2ccc(O)cc2)N(CC2CCCCC2)C1=S,x,3.8*,0.0,-1.2,-1.4,1.1
COc1ccc(S(=O)(=O)N2CCCC2CNC(=O)C(=O)NC2CCCCCC2)cc1 (configuration not stated),-0.7,-1.0,-1.7,-1.1,-1.7,-0.1
O=C(CC1CCCCC1)NCCCN1CCOCC1,-0.9,0.3,6.1*,-0.7,-1.9,-1.3
Cc1ccc(F)cc1C(=O)N1CCCC(c2cc(C(=O)NCc3ccccc3)no2)C1 (configuration not stated),x,4.0*,-1.3,-1.4,-3.7,2.2
COc1ccc(CNC(=O)CCC(=O)c2ccc(C)cc2)cc1OC,0.6,1.5,-0.1,-1.1,-0.5,1.4
Cc1cc(C)cc(OCC(=O)OCC(=O)NC2CCCCCCC2)c1,1.9,4.3*,0.3,-1.0,-1.1,1.7
CCN1CCN(c2ccc(S(=O)(=O)N3CCOCC3)cc2NC(=O)c2ccc(C)cc2C)CC1,0.9,3.9*,-0.1,-0.8,0.6,-0.2
N#Cc1c2c(c(Nc3ccc(F)cc3)n3c1nc1ccccc13)CCCC2,0.3,-0.6,-1.6,-1.4,3.6,11.3*
O=S(=O)(c1cccc2c(S(=O)(=O)N3CCCC3)cccc12)N1CCCC1,1.7,0.0,-1.3,-1.5,0.7,-0.3
COc1cccc(-c2nn(C)c3sc(C(=O)N4CCOCC4)cc23)c1,1.1,-0.6,-3.1,-1.6,-1.7,-1.6
COc1ccccc1C/C(N)=N/OC(=O)c1ccc(C)c([N+](=O)[O-])c1,-0.8,0.4,1.6,-0.4,-3.1,2.2
COc1ccc2c(C)cc3nncn3c2c1,4.2*,0.0,1.2,-0.7,4.4,-0.4
Cc1cc(=O)[nH]c2cc(O)ccc12,1.7,-0.2,-0.2,-1.2,-3.7,-1.2
CCOc1ccc(NC(=O)Nc2cc(-c3ccccc3)sc2C(=O)OC)cc1,0.5,0.1,4.5,-0.9,1.5,-0.3
C/C(=N\NC(=O)c1ccc(C)cc1C)c1ccc2c(c1)OCO2,1.5,0.8,1.6,1.3*,6.3,7.3
Cc1ccc2cc(COC(=O)c3cccc([N+](=O)[O-])c3)c(=O)[nH]c2c1,4.5*,0.5,1.1,0.0,0.7,-1.0
Cc1ccc(C(O)c2ncc(-c3ccc4ccccc4c3)[nH]2)cc1 (configuration not stated),x,2.1,5.4,0.1,1.4,8.1
Cc1ccc(OCCOCCN2CCN(C)CC2)c(C(C)(C)C)c1,2.8,0.0,-1.7,-1.4,2.0,-2.0
Cc1cc(C(=O)N2CCC2(C)C(=O)NCc2cccc3ccccc23)nn1C (configuration not stated),x,0.1,-1.7,-1.3,-3.1,-3.9
O=C(Nc1ccc(F)cc1)c1cc2ccccc2o1,4.3*,1.1,6.5*,1.6*,3.0,10.0
COCCN(C(=O)CCSc1ccc(F)cc1)c1c(N)n(Cc2ccccc2)c(=O)[nH]c1=O,-0.3,0.1,-1.0,-1.0,-0.6,-4.2
O=C(NCc1ccc(F)cc1)Nc1ccccc1,0.8,1.6,0.6,-0.3,0.3,9.2
N/C(=N\OC(=O)CCC1CCCC1)c1ccccc1,-0.7,0.0,-1.1,-0.7,-0.2,-1.0
Cc1cccc2nc(-c3cccc(NC(=O)Cc4ccccc4)c3)cn12,-0.2,0.2,-2.6,-2.0,12.6*,-1.9
SMILES,DAX1 inh-1,DAX1 inh-2,hcDAF12 agonist,ssDAF12 agonist,SMARCA2 activ,hgDAF-12 ag
O=C(Nc1ccc2c(c1)OCO2)c1c(F)cccc1F,1.3,2.3,5.5,-0.7,2.4,12.6*
CCOC(=O)Cc1csc(NC(=O)/C=C/c2ccc(OC)cc2)n1,-4.0,0.2,-0.6,-1.3,-2.3,12.2*
O=C(Nc1ccc(N2CCCCC2)cc1)c1ccc2ccccc2n1,5.5*,1.3,4.0,-0.8,3.8,9.0
Cc1[nH]c(=O)[nH]c(=O)c1/C=N/NC(=O)[C@H](C)N,5.7*,0.0,5.1,-0.3,-1.6,-1.6
COc1ccc(S(=O)(=O)N2CCOC23CCN(S(=O)(=O)c2cc(C)ccc2C)CC3)cc1,-0.4,-1.2,0.8,-1.0,0.3,-1.9
Cc1ccc(OCC(=O)Nc2ccccc2[N+](=O)[O-])c(Br)c1,0.5,2.1,0.0,1.0*,4.8,7.4
O=C(COc1ccc(Cl)cc1Cl)Nc1nnc(C2=COCCO2)o1,1.5,-0.5,0.6,-2.2,-0.8,0.9
CN(CC(=O)Nc1cccc(F)c1)C(=O)CCSc1ccc(F)cc1,-1.7,-0.6,-1.4,-0.8,-0.2,-0.4
Cc1sc2c(c1C)c(=O)nc1scc(CC(=O)O)n12,1.4,-1.1,-0.1,-1.5,-0.7,2.2
CN1CCN(CCCNC(=O)c2ccc(CS(=O)(=O)c3ccc(Br)cc3)o2)CC1,4.3*,-0.9,-2.6,-1.3,-1.4,0.7
CCOC(=O)N1CCN(C(=O)C[C@@H]2C[C@]3(C(=O)OCC)CCC4=C3N(CCC4)C2=O)CC1,x,-0.7,-0.4,-1.4,-3.4,1.5
C/C(Cn1cnc([N+](=O)[O-])n1)=N\NC(=O)c1ccccc1,4.3*,2.1,1.3,-0.7,2.9,6.2
O=S(=O)(NCc1ccc(Cl)cc1)NCc1ccc(Cl)cc1,-0.3,-0.1,-1.5,-0.7,-1.1,-1.3
C=CCc1ccc(OCc2ccc(C(=O)O)o2)c(OC)c1,-1.3,2.2,6.0*,-0.1,3.7,10.4
O=C1CCCN1CCCNS(=O)(=O)c1ccccc1,-0.1,2.7,-1.4,-0.7,-1.5,0.4
CC(=O)N1CCc2cc(NC(=O)c3ccc(C)cc3)ccc21,-1.0,1.8,1.9,-1.2,1.7,10.6*
COc1ccccc1Cc1c(-c2ccc(F)cc2)nc2c3ccccc3ccn12,x,-0.4,5.8*,0.5,-1.4,4.5
Cc1cccc(NC(=O)CSc2nnc(-c3ccco3)o2)c1C,1.9,1.0,1.1,-1.6,0.8,-0.4
CC1CCCCC1N(C(=O)c1cc(C2CC2)on1)C1CCCCC1 (configuration not stated),x,0.4,-0.9,-0.8,-2.3,12.0*
COc1cc(-c2nc(-c3ccc(NC(=O)c4ccc5c(c4)OCO5)cc3)no2)cc(OC)c1OC,1.1,-0.1,0.4,-0.2,8.0*,2.1
